Consider nine molecules from PubChem BioAssay (NCI).

The panel holds about 83,000 compounds, 20% with a hit somewhere; the sample as a whole holds those more often.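 Testing used 96-well plates and a 48-hour single-concentration exposure. Example: -40 means 40% of the starting cells died.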 A number with no mark means an inactive call. Activity calls are given as the source filed them. How the source made its calls: active means growth percent below 10; inactive means the rest.

Test systems include SK-MEL-2 melanoma; EKVX NSCLC; UO-31 renal; TK-10 renal; ACHN renal; CAKI-1 renal; A498 renal; CCRF-CEM leukemia; MOLT-4 leukemia; SR leukemia; RPMI-8226 leukemia; OVCAR-8 ovarian; OVCAR-5 ovarian; OVCAR-4 ovarian; SK-OV-3 ovarian; IGROV1 ovarian; OVCAR-3 ovarian; HS 578T breast; NCI/ADR-RES ovarian; SN12C renal.
Holding throughout (assay): NCI-60 one-dose screen, 48 h (100 = growth as untreated, 0 = no growth, -100 = all killed)
What all share (conditions): 10 µM unless noted

For `O=C(O)c1cc2cc(OCc3ccccc3)ccc2[nH]1`, the growth in the assay with SK-MEL-2 melanoma is 39.9%; in the assay on EKVX NSCLC, 87.3%; in the assay with UO-31 renal, 74.4%; with TK-10 renal it was 114%; in the assay on ACHN renal, 98.7%; with CAKI-1 renal it was 82.3%. The growth was 98% with A498 renal; 98.4% in the assay with CCRF-CEM leukemia; 99.5% with MOLT-4 leukemia; 104% with SR leukemia; 94.3% in the assay with RPMI-8226 leukemia; 87.9% in the assay on OVCAR-8 ovarian. The growth in the assay with OVCAR-5 ovarian was 109%; in the assay with OVCAR-4 ovarian, 97.5%; in the assay on SK-OV-3 ovarian it was 94.7%; in the assay with IGROV1 ovarian, 110%; in the assay on OVCAR-3 ovarian it was 102%; in the assay on HS 578T breast, 97.1%. Besides, the growth with NCI/ADR-RES ovarian was 109%.
For the molecule `Clc1ccc(-c2cnc3c(-c4ccnc(N5CCNCC5)c4)cnn3c2)cc1`, the growth was -57.4% (active) in the assay with SK-MEL-2 melanoma; 80.8% in the assay with EKVX NSCLC; -42.6% (active) in the assay on UO-31 renal; 1.85% (active) in the assay with TK-10 renal; -0.355% (active) with ACHN renal; -19.2% (active) in the assay on CAKI-1 renal. Further, the growth is 92.2% in the assay with A498 renal; 0.88% (active) in the assay on CCRF-CEM leukemia; -5.54% (active) in the assay on MOLT-4 leukemia; -0.57% (active) in the assay on SR leukemia; -39% (active) in the assay with RPMI-8226 leukemia; 1.08% (active) in the assay with OVCAR-8 ovarian. Also, the growth was -21.2% (active) with OVCAR-5 ovarian; -60.9% (active) with OVCAR-4 ovarian; 85.2% in the assay with SK-OV-3 ovarian; -14.6% (active) in the assay on OVCAR-3 ovarian; -32% (active) in the assay on HS 578T breast; -0.0998% (active) in the assay on NCI/ADR-RES ovarian.
Consider `c1cc2c(cc1-c1cnc3nonc3n1)OCO2`, for which the growth with SK-MEL-2 melanoma was 115%; in the assay on EKVX NSCLC, 93.4%; in the assay on UO-31 renal, 87.9%; in the assay on TK-10 renal it was 105%; with ACHN renal it was 73.3%; in the assay with CAKI-1 renal, 84.4%. Also, the growth in the assay with A498 renal was 86.9%; in the assay with CCRF-CEM leukemia, 46%; with MOLT-4 leukemia, 80.3%; in the assay with SR leukemia it was 21.4%; in the assay with OVCAR-8 ovarian, 92.4%; in the assay on OVCAR-5 ovarian it was 93.7%. In addition, the growth in the assay on OVCAR-4 ovarian is 95.3%; in the assay with SK-OV-3 ovarian, 82.8%; in the assay on IGROV1 ovarian, 102%; in the assay on OVCAR-3 ovarian, 70.5%; with HS 578T breast it was 99.1%; with NCI/ADR-RES ovarian, 93.2%.
As to `CCOC(=O)C1C(=O)C=C(c2cc(OC)c(OC)c(OC)c2)CC1c1sc(N(C)Cc2ccccc2)nc1Cl` (stereo not given), the growth was 71.9% in the assay on SK-MEL-2 melanoma; 63.3% in the assay with EKVX NSCLC; 53% in the assay with UO-31 renal; 87.4% in the assay with TK-10 renal; 86.8% with ACHN renal; 46.8% in the assay on CAKI-1 renal. The growth was 86.1% with A498 renal; 82% in the assay with CCRF-CEM leukemia; 58.7% with MOLT-4 leukemia; 80.8% in the assay on SR leukemia; 82% with OVCAR-8 ovarian; 101% in the assay with OVCAR-5 ovarian. In addition, the growth with OVCAR-4 ovarian is 86.8%; in the assay with SK-OV-3 ovarian, 85.2%; in the assay on IGROV1 ovarian it was 95.6%; in the assay on OVCAR-3 ovarian it was 91.6%; in the assay on HS 578T breast, 55.9%; in the assay with NCI/ADR-RES ovarian, 86.3%.
On to `NS(=O)(=O)c1ccc(CCn2c(SCC(=O)N/N=C/c3ccccc3O)nc3ccccc3c2=O)cc1`, for which the growth in the assay on SK-MEL-2 melanoma is 14.2%; in the assay on EKVX NSCLC, 75.8%; in the assay with UO-31 renal, 70.4%; in the assay on TK-10 renal it was 70%; in the assay on ACHN renal, 87.4%; in the assay with CAKI-1 renal, 60.1%. Also, the growth in the assay with A498 renal was 21.7%; in the assay on CCRF-CEM leukemia, 18.7%; in the assay on MOLT-4 leukemia, 21.4%; with SR leukemia, 19.9%; with RPMI-8226 leukemia, 32.1%; in the assay with OVCAR-8 ovarian, 36.9%. The growth in the assay on OVCAR-5 ovarian was 69.2%; in the assay on OVCAR-4 ovarian it was 83.3%; with SK-OV-3 ovarian, 59.2%; with IGROV1 ovarian, 64.4%; with HS 578T breast it was 37.5%; with NCI/ADR-RES ovarian it was 92.3%.
Consider `O=C1CCCN1C(O)CCN(Cc1ccccc1)Cc1ccc(Cl)cc1` (stereo not given), for which the growth with SK-MEL-2 melanoma is 101%; in the assay with EKVX NSCLC, 101%; in the assay on UO-31 renal, 84.9%; in the assay on TK-10 renal it was 109%; in the assay with ACHN renal, 108%; in the assay on CAKI-1 renal, 97.3%. Moreover, the growth in the assay on CCRF-CEM leukemia was 91.7%; in the assay on MOLT-4 leukemia, 89.9%; in the assay with SR leukemia it was 83%; in the assay with RPMI-8226 leukemia it was 98.5%; in the assay on OVCAR-8 ovarian it was 96.7%; in the assay on OVCAR-5 ovarian, 99.2%. Further, the growth is 103% in the assay on OVCAR-4 ovarian; 101% in the assay with SK-OV-3 ovarian; 100% in the assay with IGROV1 ovarian; 108% with OVCAR-3 ovarian; 104% with HS 578T breast; 106% in the assay on NCI/ADR-RES ovarian.
On to `CCOc1cc(/C=N\NC(=O)C[N+](C)(C)C)ccc1O`, for which the growth is 115% with SK-MEL-2 melanoma; 98.7% with EKVX NSCLC; 113% with UO-31 renal; 105% with TK-10 renal; 103% in the assay on ACHN renal; 95.9% in the assay on CAKI-1 renal. In addition, the growth in the assay with CCRF-CEM leukemia is 98.5%; in the assay with MOLT-4 leukemia, 28.5%; in the assay with SR leukemia, 14.3%; with RPMI-8226 leukemia, 94%; in the assay on OVCAR-8 ovarian, 113%; in the assay with OVCAR-5 ovarian, 101%. Also, the growth with SK-OV-3 ovarian is 105%; in the assay on IGROV1 ovarian, 118%; with OVCAR-3 ovarian, 116%; in the assay with HS 578T breast, 117%; in the assay with NCI/ADR-RES ovarian, 103%.
As for `c1ccc2oc(-c3cnc4nonc4n3)cc2c1`, the growth with SK-MEL-2 melanoma was 95%; in the assay on EKVX NSCLC it was 71.2%; in the assay with SN12C renal it was 93%; in the assay with TK-10 renal, 132%; in the assay on ACHN renal, 82.3%; with CAKI-1 renal, 86.8%. The growth with CCRF-CEM leukemia is 95.8%; in the assay on MOLT-4 leukemia, 97.2%; in the assay with SR leukemia, 106%; in the assay with OVCAR-8 ovarian, 93.6%; with OVCAR-4 ovarian, 106%; in the assay with SK-OV-3 ovarian it was 84.8%. Also, the growth in the assay on IGROV1 ovarian was 87.2%; in the assay with OVCAR-3 ovarian, 108%; in the assay on HS 578T breast, 89.2%; in the assay with NCI/ADR-RES ovarian it was 92.4%.
Consider `CS(=O)(=O)c1ccc(C(=O)N/N=C/c2ccc3c(c2)OCO3)cc1`, for which the growth is 89.1% with SK-MEL-2 melanoma; 100% in the assay on EKVX NSCLC; 96.3% in the assay on UO-31 renal; 106% in the assay on TK-10 renal; 105% with ACHN renal; 93% with CAKI-1 renal. For the same molecule, the growth with CCRF-CEM leukemia is 87%; in the assay on MOLT-4 leukemia it was 70.8%; in the assay on SR leukemia it was 110%; in the assay on RPMI-8226 leukemia, 102%; with OVCAR-8 ovarian it was 93.8%; in the assay with OVCAR-5 ovarian it was 116%. In addition, the growth was 109% in the assay with OVCAR-4 ovarian; 107% with SK-OV-3 ovarian; 113% with IGROV1 ovarian; 99.4% in the assay with OVCAR-3 ovarian; 100% in the assay on HS 578T breast; 110% with NCI/ADR-RES ovarian.
